Source: PubChem BioAssay
Rin1 Abl inh – inhibitors of Rin1-Abl protein binding, primary screen, biochemical, TR-FRET; inhibition, % at 7.35 µM; Tyrosine-protein kinase ABL1 (Homo sapiens) + Ras and Rab interactor 1 (Homo sapiens), …; 0.4% of 360,000 active; in the data active = inhibition above about 5%, passing the limit was not always enough
Neddylation inh – inhibitors of cullin neddylation, primary screen, biochemical, TR-FRET, uHTS, NAE and Ubc12; NEDD8-conjugating enzyme Ubc12 (Homo sapiens) + NEDD8-activating enzyme E1 regulatory …; calls only at 25 µM; 0.58% of 360,000 active; AID 651699, 2012; in the data active = inhibition above about 36%
proKLK7 act – proKLK7 zymogen activators, primary screen, biochemical, fluorescence intensity; Kallikrein-7 (Homo sapiens), P49862; purified proKLK7, EDANS-DABCYL substrate fluorescence; 100% is mature enzyme control, 0% vehicle; activation, % at 7 µM; 0.9% of 370,000 active; AID 652039, 2013;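 active = activation above the mean of all tested compounds plus 3 SD, computed per campaign excluding outliers beyond control limits, cut at about 13% in these data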
Target sequence (P49862 whole entry, looked up): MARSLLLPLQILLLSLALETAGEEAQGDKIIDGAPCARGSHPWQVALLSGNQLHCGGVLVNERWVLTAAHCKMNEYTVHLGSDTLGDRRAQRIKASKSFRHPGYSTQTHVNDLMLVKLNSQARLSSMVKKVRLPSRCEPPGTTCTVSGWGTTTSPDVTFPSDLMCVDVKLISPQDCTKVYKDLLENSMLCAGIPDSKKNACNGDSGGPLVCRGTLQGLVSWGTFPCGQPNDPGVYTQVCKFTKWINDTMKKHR
UHRF1 binding – UHRF1 methylated DNA binding inhibitors, primary screen, counter-screen for MBD2 inhibitor project, biochemical, TR-FRET, human UHRF1, single concentration; UHRF1 binding to methylated oligo; inhibition, % at 4.4 µM; 0.75% of 370,000 active; AID 687016, 2013; in the data active = inhibition above about 21%;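 also: UHRF1 SRA domain binding a hemimethylated CpG hairpin DNA probe; 0% = median of test compound wells and 100% = reference inhibitor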
MBD2 inh – inhibitors of MBD2 binding to methylated DNA, primary screen, biochemical, TR-FRET, DNA-binding domain, human; inhibition, % at 4.4 µM; Methyl-CpG-binding domain protein 2 (Homo sapiens), Q9UBB5; MBD2 binding to methylated oligonucleotide; 0.31% of 370,000 active; in the data active = inhibition above about 13%
Target sequence (Q9UBB5 whole entry, looked up, the tested form may be a part): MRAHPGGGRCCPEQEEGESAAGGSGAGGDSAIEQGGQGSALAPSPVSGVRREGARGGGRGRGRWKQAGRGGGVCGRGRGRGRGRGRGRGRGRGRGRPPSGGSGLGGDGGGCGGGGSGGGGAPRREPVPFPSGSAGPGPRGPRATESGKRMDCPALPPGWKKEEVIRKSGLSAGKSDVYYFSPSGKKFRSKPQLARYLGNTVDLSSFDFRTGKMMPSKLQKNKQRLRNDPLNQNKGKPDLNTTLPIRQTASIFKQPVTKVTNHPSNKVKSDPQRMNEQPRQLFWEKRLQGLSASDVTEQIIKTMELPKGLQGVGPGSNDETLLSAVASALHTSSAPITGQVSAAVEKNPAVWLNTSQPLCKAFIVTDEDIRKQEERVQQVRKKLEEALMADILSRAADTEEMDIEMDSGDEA
LEDGF integ inh – blockers of LEDGF/p75-dependent integrase strand transfer – biochemical, TR-FRET, high throughput, primary screen; TR-FRET IN-LEDGF/p75 DNA integration, Eu/Cy5; inhibition, % at 3.7 µM; 0.64% of 370,000 active; AID 743269, 2014; HIV-1 integrase (with human LEDGF/p75);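 active = inhibition above the screen-wide mean plus 3 SD, cut at about 13% in these data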;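 also: signal is the Cy5 over europium emission ratio at 671 and 618 nm; 0% = plate median of compound wells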
KLK7 act conf – proKLK7 zymogen activators, confirmation, biochemical, fluorescence intensity, triplicate; activation, % at 7 µM; shares compounds with proKLK7 act; purified proKLK7, EDANS-DABCYL substrate fluorescence; scaled: vehicle 0, mature enzyme 100; 68% of 3,200 active;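 active = activation, as change over the incubation, above the mean of all tested compounds plus 3 SD, cut at about 13% in these data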
EDANS-DABCYL int – EDANS-DABCYL substrate optical interference, artefact control for kallikrein-7 zymogen activator project, biochemical, fluorescence intensity, high throughput | shares compounds with proKLK7 act | no enzyme, 4 h; solvent 0%, active enzyme control 100% | activation, % at 7 µM | 80% of 3,200 active | AID 686952, 2013;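 active = activation above the all-compound mean plus 3 SD, ignoring values outside control-based bounds, cut at about 4.8% in these data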;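 also: value is the 4 h activation minus the activation read at time zero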
EDANS interf – EDANS fluorescence interference in dose response, no enzyme; AID 720493; 20% of 250 active; shares compounds with proKLK7 act; EDANS-DABCYL peptide fluorescence interference; EC50, µM;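 active = compounds that raise the fluorescence signal in this interference counterscreen, with EC50 at or below 10 µM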;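 also: intact quenched peptide substrate alone read at 355 nm excitation and 520 nm emission; signal is fluorescence gain from T0 to T4 after four hours at room temperature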
* = called active by the depositor. Rows were chosen to be rich in hits. Some 3.1% of all compounds tested hit in one or more screens of this group.

How did CCCn1c(-c2cccs2)nc2c1c(=O)[nH]c(=O)n2Cc1ccccc1 do in these assays?
Rin1 Abl inh: 4.2; Neddylation inh: inactive; proKLK7 act: -0.6; UHRF1 binding: -2.2; MBD2 inh: -9.0; LEDGF integ inh: 1.1

How did COc1cc(C(Nc2ccccn2)c2c(NC(=O)c3ccco3)sc(C)c2C)cc(OC)c1OC (configuration not stated) do in these assays?
Rin1 Abl inh: -1.5; Neddylation inh: inactive; proKLK7 act: 25.6*; UHRF1 binding: 1.3; MBD2 inh: 2.4; LEDGF integ inh: -4.2; KLK7 act conf: -34.4; EDANS-DABCYL int: -31.6

How did Cc1cc(=O)oc2cc(OCC(=O)N3CCC(O)CC3)c(Cl)cc12 do in these assays?
Rin1 Abl inh: -2.0; Neddylation inh: inactive; proKLK7 act: 0.7; UHRF1 binding: 0.5; MBD2 inh: 2.2; LEDGF integ inh: 0.5

Results for C=CCN1C[C@@H](COCc2ccccc2)OCCS1(=O)=O ?
proKLK7 act: -0.3; UHRF1 binding: 0.1; MBD2 inh: -7.5; LEDGF integ inh: 1.3

How did Cc1cccc(CNC(=O)c2ccc3c(c2)N(C)CCS3)c1 do in these assays?
Rin1 Abl inh: -6.6; proKLK7 act: 17.9*; UHRF1 binding: -0.7; MBD2 inh: -0.8; LEDGF integ inh: -4.5; KLK7 act conf: -6.7; EDANS-DABCYL int: -5.6

How did CCCCCCC12C(=Cc3cc4c(cc31)OCCO4)c1cc(OC)c(OC)cc1C(CC(=O)OC)N2C(=O)OC (configuration not stated) do in these assays?
proKLK7 act: 17.3*; UHRF1 binding: -2.2; MBD2 inh: 0.3; LEDGF integ inh: 1.0; KLK7 act conf: -5.0; EDANS-DABCYL int: -16.5

What do the screens show for `COc1ccc2nc(SCC(=O)NCc3ccc(S(N)(=O)=O)cc3)[nH]c2c1`?
Rin1 Abl inh: 0.6; Neddylation inh: inactive; proKLK7 act: -0.5; UHRF1 binding: -1.5; MBD2 inh: -1.8; LEDGF integ inh: 2.3

How did O=C(O)C1Nc2c(Cl)cc(Cl)c(Cl)c2C2C=CCC12 (configuration not stated) do in these assays?
Rin1 Abl inh: -2.1; Neddylation inh: inactive; proKLK7 act: -0.4; UHRF1 binding: 4.7; MBD2 inh: 1.1; LEDGF integ inh: 4.4

What do the screens show for `Cc1cc(O)ccc1-c1cccc2nccn12`?
Rin1 Abl inh: -3.2; proKLK7 act: 1.4; UHRF1 binding: -0.6; MBD2 inh: 1.0; LEDGF integ inh: 3.7

How did Cc1nn(-c2ccc(F)cc2)c2sc(C(=O)OC3CCOC3=O)cc12 (configuration not stated) do in these assays?
Rin1 Abl inh: -1.8; proKLK7 act: 20.2*; UHRF1 binding: -0.9; MBD2 inh: -5.4; LEDGF integ inh: 0.2; KLK7 act conf: 24.5*; EDANS-DABCYL int: 22.6*

Results for COc1ccc(-c2ccc(C#N)c(SCC(=O)NC3CC3)n2)cc1OC ?
Rin1 Abl inh: -4.8; Neddylation inh: inactive; proKLK7 act: 16.7*; UHRF1 binding: 2.6; MBD2 inh: 0.7; LEDGF integ inh: -2.6; KLK7 act conf: 4.5; EDANS-DABCYL int: 2.1

How did O=C(Oc1ccc2ccc(=O)oc2c1)c1ccc([N+](=O)[O-])cc1 do in these assays?
Rin1 Abl inh: 0.3; proKLK7 act: 45.2*; UHRF1 binding: 0.9; MBD2 inh: 2.7; LEDGF integ inh: -3.5; KLK7 act conf: 592.6*; EDANS-DABCYL int: 573.0*

How did COc1ccc(C(=O)NCC(c2ccco2)N(C)C)cc1S(=O)(=O)NCc1ccc(Cl)cc1 (configuration not stated) do in these assays?
Rin1 Abl inh: 0.6; Neddylation inh: inactive; proKLK7 act: -0.3; UHRF1 binding: -0.1; MBD2 inh: 4.8; LEDGF integ inh: 1.0

What do the screens show for `COc1ccc(C(=O)NCC(=O)OCC(=O)Nc2ccc(C)c(S(=O)(=O)N(C)C)c2)cc1OC`?
Rin1 Abl inh: -0.5; Neddylation inh: inactive; proKLK7 act: -0.1; UHRF1 binding: -2.1; MBD2 inh: -7.8; LEDGF integ inh: 5.7

What do the screens show for `CCCCCCNC(=O)c1cc(-c2ccco2)nc2ccccc12`?
Rin1 Abl inh: 1.6; proKLK7 act: 20.3*; UHRF1 binding: 6.1; MBD2 inh: 1.3; LEDGF integ inh: 0.6; KLK7 act conf: -23.8; EDANS-DABCYL int: -34.3

Results for CC(C)C(=O)Nc1ccc(-c2nc3ncccc3o2)cc1 ?
Rin1 Abl inh: 1.0; proKLK7 act: 14.4*; UHRF1 binding: -5.4; MBD2 inh: 4.2; LEDGF integ inh: -1.4; KLK7 act conf: 7.5; EDANS-DABCYL int: 6.6*

What do the screens show for `Nc1ccc(-c2ncc(-c3ccccc3)o2)cc1`?
Rin1 Abl inh: 0.3; proKLK7 act: 21.3*; UHRF1 binding: -3.3; MBD2 inh: -3.3; LEDGF integ inh: -1.3; KLK7 act conf: 6.6; EDANS-DABCYL int: 3.2

What do the screens show for `CCOC(=O)c1c(NC(=O)c2ccco2)sc2c1CCCCC2`?
Rin1 Abl inh: 0.5; proKLK7 act: 0.4; UHRF1 binding: -0.8; MBD2 inh: -1.2; LEDGF integ inh: 2.5

How did CCN(CC)CCN1C(=O)C(=O)/C(=C(/O)c2ccncc2)C1c1ccccc1F (configuration not stated) do in these assays?
Rin1 Abl inh: -0.5; Neddylation inh: inactive; proKLK7 act: -0.8; UHRF1 binding: 2.9; MBD2 inh: 4.3; LEDGF integ inh: 0.0

What do the screens show for `COc1cnc(SC)nc1Nc1ccc(C#N)cc1`?
Rin1 Abl inh: -0.6; Neddylation inh: inactive; proKLK7 act: 1.8; UHRF1 binding: -0.2; MBD2 inh: 7.2; LEDGF integ inh: -0.9

What do the screens show for `Cc1cc(=O)oc2c3c(cc(OCC(=O)N4CCC(C(=O)O)CC4)c12)OC(C)(C)CC3`?
Rin1 Abl inh: -0.1; proKLK7 act: 47.5*; UHRF1 binding: 3.2; MBD2 inh: 4.2; LEDGF integ inh: -4.9; KLK7 act conf: 64.6*; EDANS-DABCYL int: 60.8*

What do the screens show for `CS(=O)(=O)N(CC(=O)N1CCOCC1)c1ccc2c(c1)OCO2`?
Rin1 Abl inh: 4.3; Neddylation inh: inactive; proKLK7 act: 17.2*; UHRF1 binding: 3.8; MBD2 inh: 3.1; LEDGF integ inh: 1.2; KLK7 act conf: 0.5; EDANS-DABCYL int: -0.4
